The values that follow come from PubChem BioAssay (EPA / NIEHS).

Values joined by “and” are separate entries in the source; they are usually repeats but may differ in a detail not shown here. Equal values may be shown once. Records with an inconclusive call do not appear. More than one record can exist for a structure, and the calls need not agree. Active and inactive are the calls of the source. How the source made its calls: active means hit-call score of the fitted dose curve at least 0.9, where 1 is the maximum; inconclusive means response in the unintended direction; inactive means score below 0.9.

The target in the first experiment is Cellular tumor antigen p53 (Homo sapiens) (UniProt P04637). Kind of experiment: TOX21_p53_BLA_p2_ratio: Tox21 HCT-116 p53 Agonism Beta-lactamase Assay, Ratio, Phase 2 (AID 2283592). Put shortly: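 Human colon HCT116 cells with an inducible p53 beta-lactamase reporter are exposed to test chemicals for 16 h at 37C. Reporter induction is read as the 460/530 nm emission ratio after CCF4-AM loading, normalized to DMSO.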
Cellular tumor antigen p53 (Homo sapiens), sequence (P04637 whole entry, looked up): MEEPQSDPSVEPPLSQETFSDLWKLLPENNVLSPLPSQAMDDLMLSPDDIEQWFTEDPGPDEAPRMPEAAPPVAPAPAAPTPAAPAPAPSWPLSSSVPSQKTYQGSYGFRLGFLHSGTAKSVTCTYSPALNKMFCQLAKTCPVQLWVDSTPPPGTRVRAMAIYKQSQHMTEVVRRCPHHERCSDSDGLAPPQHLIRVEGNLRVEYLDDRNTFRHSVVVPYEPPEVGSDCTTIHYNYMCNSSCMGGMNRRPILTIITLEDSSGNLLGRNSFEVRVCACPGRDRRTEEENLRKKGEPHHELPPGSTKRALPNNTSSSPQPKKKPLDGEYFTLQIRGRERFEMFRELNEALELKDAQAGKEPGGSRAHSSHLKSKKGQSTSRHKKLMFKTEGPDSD
Consider `Clc1ccc(C(Cl)(Cl)Cl)cc1`, for which the outcome was inactive.

Take `CCCCCCCCCc1ccc(O)cc1`: the outcome was inactive.

`NS(=O)(=O)C(F)(F)C(F)(F)C(F)(F)C(F)(F)C(F)(F)C(F)(F)C(F)(F)C(F)(F)F`: the result was inactive.

For orientation: AC50 means the midpoint of the concentration-response curve, whichever way the signal moves. Regarding `CC(C)(O)C(=O)Nc1ccc([N+](=O)[O-])c(C(F)(F)F)c1`, the AC50 was 69.3 µM (active) and the outcome was inactive.

Consider `O=C(O)C(F)(F)C(F)(F)C(F)(F)C(F)(F)C(F)(F)F`, for which the outcome was inactive.

`O=S(=O)(O)C(F)(F)C(F)(F)C(F)(F)C(F)(F)F`: the result was inactive.

For the compound `Cc1cc2c3c(c1)C(c1ccccc1)=N[C@@H](NC(=O)c1ccncc1)C(=O)N3CC2`, the outcome was inactive.

As for `Cc1ccc(O)c(C)c1`, the result was inactive.

For `CCCN(CCC)N=O`, the outcome was inactive.

Regarding `COS(=O)(=O)OC`, the result was inactive.

For `OCC(O)CO`, the outcome was inactive.

For the compound `O=C(O)C(F)(F)C(F)(F)C(F)(F)C(F)(F)C(F)(F)C(F)(F)C(F)(F)C(F)(F)C(F)(F)F`, the result was inactive.

Turning to `CO/C=C(/C(=O)OC)c1ccccc1COc1cccc(C(F)(F)F)n1`, the AC50 was 2.77 µM (active).

Take `O=NN(c1ccccc1)c1ccccc1`: the outcome was inactive.

In the case of `CC#Cc1cc(C)nc(Nc2ccccc2)n1`, the outcome was inactive.

With `C[C@]12CCC(=O)C=C1CC[C@@H]1[C@@H]2CC[C@@]2(C)[C@H]1CC[C@]2(C)O`, the AC50 was 50.3 µM (active) and the result was inactive.

As to `ClC1=C(Cl)[C@]2(Cl)[C@@H]3[C@@H]4C[C@@H]([C@H]5O[C@@H]45)[C@@H]3[C@@]1(Cl)C2(Cl)Cl`, the result was inactive.

`CCOP(=S)(OCC)SCSC(C)(C)C`: the result was inactive.

On to `CCC(=O)O[C@H]1CC[C@H]2[C@@H]3CCC4=CC(=O)CC[C@]4(C)[C@H]3CC[C@]12C`, for which the AC50 is 87.7 µM (active) and the outcome was inactive.

As to `CC(c1ccc(O)cc1)(c1ccc(O)cc1)c1ccc(O)cc1`, the AC50 was 62.8 µM (active).

For the compound `O=C(N[C@H]1CN2CCC1CC2)c1cc2ccoc2cn1`, the result was inactive.

For the compound `O=S(=O)(O)C(F)(F)C(F)(F)C(F)(F)C(F)(F)C(F)(F)C(F)(F)F`, the outcome was inactive.

Regarding `COc1ccc(O)c(C(C)(C)C)c1`, the result was inactive.

On to `Cc1ccccc1[N+](=O)[O-]`, for which the outcome was inactive.

For `CCOC(=O)C(O)(c1ccc(Cl)cc1)c1ccc(Cl)cc1`, the AC50 was 63.8 µM (active) and 32.9 µM (active).

Turning to `Oc1ccc(Cl)cc1Cl`, the outcome was inactive.

System in the next experiment: not listed separately
As to the kind of experiment: TOX21_p53_BLA_p3_viability: Viability Assessment in the Tox21 HCT-116 p53 Agonism Beta-lactamase Assay, Phase 3 (AID 2283593).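 Further: cells exposed to compound for 16 h before reading.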 The method, boiled down: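 HCT-116 cells (4000/well) rested 5 h at 37C, then got DMSO compounds by pin tool (217-fold dilution) for 16 h at 37C, 5% CO2. After the bla read, CellTiter-Glo was added and luminescence read at 30 min, room temperature.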
Take `Clc1ccc(C(Cl)(Cl)Cl)cc1`: the outcome was inactive.

Consider `CCCCCCCCCc1ccc(O)cc1`, for which the call was inactive.

`NS(=O)(=O)C(F)(F)C(F)(F)C(F)(F)C(F)(F)C(F)(F)C(F)(F)C(F)(F)C(F)(F)F`: the AC50 is 46.1 µM (active).

As for `CC(C)(O)C(=O)Nc1ccc([N+](=O)[O-])c(C(F)(F)F)c1`, the call was inactive.

In the case of `O=S(=O)(O)C(F)(F)C(F)(F)C(F)(F)C(F)(F)F`, the compound was classed as inactive.

For the compound `ClC1=C(Cl)[C@]2(Cl)[C@@H]3[C@H]4C[C@H]([C@@H]5O[C@H]45)[C@@H]3[C@@]1(Cl)C2(Cl)Cl`, the compound was called inactive.

Consider `Cc1ccc(O)c(C)c1`, for which the compound was classed as inactive.

Turning to `CCCN(CCC)N=O`, the compound was called inactive.

With `COS(=O)(=O)OC`, the result was inactive.

In the case of `OCC(O)CO`, the outcome was inactive.

With `CCCCCCOC(=O)c1ccccc1C(=O)OCCCCCC`, the result was inactive.

Take `O=C(O)C(F)(F)C(F)(F)C(F)(F)C(F)(F)C(F)(F)C(F)(F)C(F)(F)C(F)(F)C(F)(F)F`: the outcome was inactive.

On to `CO/C=C(/C(=O)OC)c1ccccc1COc1cccc(C(F)(F)F)n1`, for which the compound was called inactive.

Turning to `CC#Cc1cc(C)nc(Nc2ccccc2)n1`, the compound was classed as inactive.

As for `C[C@]12CCC(=O)C=C1CC[C@@H]1[C@@H]2CC[C@@]2(C)[C@H]1CC[C@]2(C)O`, the compound was called inactive.

As to `CCC(=O)O[C@H]1CC[C@H]2[C@@H]3CCC4=CC(=O)CC[C@]4(C)[C@H]3CC[C@]12C`, the AC50 was 82 µM (active) and the result was inactive.

Turning to `CC(c1ccc(O)cc1)(c1ccc(O)cc1)c1ccc(O)cc1`, the compound was classed as inactive.

For `O=C(N[C@H]1CN2CCC1CC2)c1cc2ccoc2cn1`, the outcome was inactive.

In the case of `O=S(=O)(O)C(F)(F)C(F)(F)C(F)(F)C(F)(F)C(F)(F)C(F)(F)F`, the compound was called inactive.

Regarding `COc1ccc(O)c(C(C)(C)C)c1`, the call was inactive.

Regarding `Cc1ccccc1[N+](=O)[O-]`, the result was inactive.

For `CCOC(=O)C(O)(c1ccc(Cl)cc1)c1ccc(Cl)cc1`, the AC50 was 22 µM (active) and the outcome was inactive.

As to `Oc1ccc(Cl)cc1Cl`, the compound was called inactive.

Another experiment has as its target Cellular tumor antigen p53 (Homo sapiens) (UniProt P04637). As to the kind of experiment: TOX21_p53_BLA_p3_ratio: Tox21 HCT-116 p53 Agonism Beta-lactamase Assay, Ratio, Phase 3 (AID 2283596). Put shortly:
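HCT116 p53-bla cells (4000/well) given compound in DMSO (217-fold dilution) after 5 h, incubated 16 h at 37C. CCF4-AM substrate 2 h at room temperature; 460/530 nm emission ratio, gain fitted against DMSO.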
For `Clc1ccc(C(Cl)(Cl)Cl)cc1`, the result was inactive.

Take `NS(=O)(=O)C(F)(F)C(F)(F)C(F)(F)C(F)(F)C(F)(F)C(F)(F)C(F)(F)C(F)(F)F`: the AC50 is 47 µM (active).

On to `CC(C)(O)C(=O)Nc1ccc([N+](=O)[O-])c(C(F)(F)F)c1`, for which the result was inactive.

As to `O=C(O)C(F)(F)C(F)(F)C(F)(F)C(F)(F)C(F)(F)F`, the outcome was inactive.

Take `O=S(=O)(O)C(F)(F)C(F)(F)C(F)(F)C(F)(F)F`: the outcome was inactive.

Regarding `ClC1=C(Cl)[C@]2(Cl)[C@@H]3[C@H]4C[C@H]([C@@H]5O[C@H]45)[C@@H]3[C@@]1(Cl)C2(Cl)Cl`, the result was inactive.

Turning to `Cc1ccc(O)c(C)c1`, the outcome was inactive.

For the compound `CCCN(CCC)N=O`, the result was inactive.

As to `COS(=O)(=O)OC`, the result was inactive.

With `OCC(O)CO`, the result was inactive.

As for `O=C(O)C(F)(F)C(F)(F)C(F)(F)C(F)(F)C(F)(F)C(F)(F)C(F)(F)C(F)(F)C(F)(F)F`, the outcome was inactive.

For `CO/C=C(/C(=O)OC)c1ccccc1COc1cccc(C(F)(F)F)n1`, the AC50 is 6.17 µM (active).

Turning to `O=NN(c1ccccc1)c1ccccc1`, the result was inactive.

Consider `C[C@]12CCC(=O)C=C1CC[C@@H]1[C@@H]2CC[C@@]2(C)[C@H]1CC[C@]2(C)O`, for which the outcome was inactive.

For `ClC1=C(Cl)[C@]2(Cl)[C@@H]3[C@@H]4C[C@@H]([C@H]5O[C@@H]45)[C@@H]3[C@@]1(Cl)C2(Cl)Cl`, the result was inactive.

Regarding `CCC(=O)O[C@H]1CC[C@H]2[C@@H]3CCC4=CC(=O)CC[C@]4(C)[C@H]3CC[C@]12C`, the result was inactive.

`CC(c1ccc(O)cc1)(c1ccc(O)cc1)c1ccc(O)cc1`: the AC50 was 78.9 µM (active).

As for `O=C(N[C@H]1CN2CCC1CC2)c1cc2ccoc2cn1`, the result was inactive.

In the case of `O=S(=O)(O)C(F)(F)C(F)(F)C(F)(F)C(F)(F)C(F)(F)C(F)(F)F`, the result was inactive.

For `COc1ccc(O)c(C(C)(C)C)c1`, the result was inactive.

In the case of `Cc1ccccc1[N+](=O)[O-]`, the result was inactive.

Consider `CCOC(=O)C(O)(c1ccc(Cl)cc1)c1ccc(Cl)cc1`, for which the AC50 is 55.2 µM (active) and 50.6 µM (active).

For the compound `Oc1ccc(Cl)cc1Cl`, the result was inactive.
